Screening data deposited in PubChem by several laboratories.
TROY NFkB inh: blocks TROY-dependent signaling in reporter cells; Q293 LMP1-TROYcd NF-kB luciferase reporter, 4 h; inhibition, % at 10 µM; 360,000 tested, 0.98% active;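 active means compounds whose plate-normalised and pattern-corrected inhibition of the luciferase reporter signal at the single screening dose is 50% or more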
EBV LMP1 NFkB: reduces LMP1-driven NF-kappaB luciferase signal; 350,000 tested, 0.69% active; inhibition, % at 12.5 µM; LMP1-induced NF-kappaB luciferase reporter cells, luminescence; in the data active means inhibition above about 41%; inconclusive means no clear call, values can overlap the other calls;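 further: 0% = neutral control wells and 100% = reference inhibitor control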
LGR2 antag: Drosophila LGR2 receptor signaling inhibition; HEK293 LGR2, CRE-luciferase, bursicon-stimulated, 4 h; inhibition, % at 9.99 µM; 380,000 tested, 0.35% active;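 active means drop in luminescence signal, shown as inhibition above about 50% in the replicate tests, limit read from the data, passing the limit was not always enough; inconclusive means probably only some replicates passing the limit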;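 further: agonist challenge used bursicon conditioned medium at about half maximal strength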
PAX8 inh HTS: inhibitors of PAX8 transcriptional activity in RMG-I cells. RMG-I TPO-luciferase reporter, SteadyGlo, 24 h. AID 652154. inhibition, % at 12.6 µM. 360,000 tested, 1.2% active;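 active means mean replicate inhibition at least 60% with every replicate also reaching 60%; inconclusive means only one of the two criteria is met; inactive means mean below 60% and not all replicates reaching 60%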;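 further: luciferase light reporting Pax8 driven TPO promoter activity; plate controls were median of neutral control wells for no effect and mitoxantrone controls for full effect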
TWEAK Fn14 block: inhibitors of TWEAK-Fn14 interaction signaling; TWEAK-stimulated Fn14 reporter cells, luciferase luminescence, 8 h; 360,000 tested, 2% active; inhibition, % at 10 µM; in the data active means inhibition above about 50%
EWS-Fli inh: blocks EWS/Fli oncoprotein-driven transcription; A673 NR0B1-luciferase reporter, viability-normalised; 350,000 tested, 0.67% active; AID 651661; inhibition, % at 12.6 µM;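 active means mean inhibition of at least 50% after viability correction, with every replicate also passing that limit; inconclusive means mean reaches 50% but only one of two replicates passes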;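 further: firefly luciferase signal divided by Alamar Blue viability fluorescence both relative to DMSO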
* = called active by the depositor; ? = inconclusive; . = no result given. Compounds with a hit are over-represented: about 3.1% of the library has one in this group of screens.

SMILES | TROY NFkB inh | EBV LMP1 NFkB | LGR2 antag | PAX8 inh HTS | TWEAK Fn14 block | EWS-Fli inh
COc1ccc(CC(=O)Nc2cccc(-c3nnc(-c4ccccc4)o3)c2)cc1OC | 69* | 25 | 103* | . | 102* | .
O=C(N/N=C/c1ccco1)c1ccncc1 | 7 | -6 | . | . | 9 | .
CSc1ncc(Cl)c(C(=O)Nc2nnc(SC/C=C/c3ccccc3)s2)n1 | 30 | 0 | -4 | . | -12 | .
CN1[C@@H]2Cn3c(ccc(-c4ccncc4)c3=O)[C@H]1[C@@H](C(=O)NCC1CCCCC1)[C@@H]2CO | . | . | -9 | 2 | . | -6
CC1(C)Cc2c(sc3c2c(=O)n(Cc2ccccc2)c2nncn32)CO1 | 9 | 54* | . | . | -8 | .
CC(C)Oc1cccc(C(=O)NC(=S)N2CCN(c3ccc(C(F)(F)F)cc3[N+](=O)[O-])CC2)c1 | 15 | -3 | . | . | -31 | .
COc1ccc(C(=O)OCC(=O)c2c[nH]c3ccccc23)cc1OC | -12 | 67* | -3 | -27 | 5 | -23
Cc1ccc(S(=O)(=O)Nc2ccccc2-c2ccccc2NS(=O)(=O)c2ccc(C)cc2)cc1 | 52* | 6 | . | . | -1 | .
C[C@@H]1CN([C@@H](C)CO)C(=O)c2cc(NC(=O)c3ccccc3)ccc2O[C@@H](C)CCCCO[C@@H]1CN(C)Cc1ccc2c(c1)OCO2 | . | . | -3 | 6 | . | 5
COC(=O)c1ccc(CSc2nc3ccccc3[nH]2)o1 | -5 | -12 | . | -32 | -4 | .
CC(=O)C1CCC2C3CC=C4CC(SC(=N)N)CCC4(C)C3CCC12C (stereo not drawn) | 26 | 10 | 90* | . | 7 | 48
CSc1nc(O)c(/C=C2\C=Nc3ccccc32)[nH]1 | -33 | -5 | -52 | -38 | -10 | .
COc1ccc([C@H]2C[C@H](O)[C@@H](n3cc(-c4ccc(F)cc4)nn3)CN2Cc2cccs2)cc1 | 38 | 39 | 17 | ? | 42 | 56*
Cc1noc(C)c1NC(=O)Nc1ccc2c(c1)C(=O)N([C@@H](C)CO)C[C@H](C)[C@@H](CN(C)Cc1ccc(C(=O)O)cc1)OCCCC[C@H](C)O2 | . | . | 6 | -5 | . | -9
O=C1CC(NNc2nc3ccccc3s2)C(=O)N1c1ccccc1 (stereo not drawn) | 61* | -14 | 0 | . | 4 | .
C[C@H]1CCC[C@]2(C)C[C@H]3OC(=O)C(CN4CCCCCC4)[C@H]3C=C12 (stereo partly drawn) | -2 | 2 | 37 | ? | 73* | 8
COc1ccccc1C1CC(c2ccco2)=NN1c1ccccc1 (stereo not drawn) | -16 | 0 | -11 | 80* | 34 | 6
CCCN(CCC)c1nc(Cl)nc(NCc2ccco2)n1 | 7 | 4 | . | . | 75* | .
CC(C)NC(=O)N1[C@H](CO)[C@H](c2ccccc2)C12CN(C(=O)CN(C)C)C2 | . | . | -2 | -1 | . | -3
COc1ccc(OCCCN(C)Cc2ccccc2)cc1 | 0 | 7 | -2 | -2 | 76* | -5
CCOC(=O)N1CCN(C(=O)Nc2ccc3nc(C)c(C)nc3c2)CC1 | -3 | -5 | . | . | -18 | .
COc1ccc(C(=O)Nn2c(SCc3cccc([N+](=O)[O-])c3)nc3ccccc3c2=O)cc1 | 76* | 3 | 13 | . | 79* | .
Oc1c(N=NC(=S)Nc2ccccc2F)c2ccccc2n1Cc1ccccc1F | 18 | 48* | 31 | 13 | 13 | 34
CO[C@@H]1CN(C)C(=O)c2ccc(NC(=O)CC(F)(F)F)cc2OC[C@H](C)N(C(=O)C2CC2)C[C@@H]1C | . | . | -9 | -30 | . | 1
C[C@H]1CCCCO[C@H](CN(C)C(=O)CCC(F)(F)F)[C@@H](C)CN([C@@H](C)CO)C(=O)c2cc(NS(C)(=O)=O)ccc2O1 | . | . | 23 | -5 | . | 4
CN(Cc1ccccc1C#N)S(=O)(=O)c1cccs1 | -2 | 4 | -1 | 0 | 5 | -17
Cc1cccc(NC(=S)NCC(C)CSc2ccc(Cl)cc2)c1 (stereo not drawn) | 52* | -3 | 7 | 27 | 0 | 16
